# Measured values: the supplement of paper PMC3334620
# Whole data set: some 33,000 sequences, median “E-score (-0.5 to 0.5)” near -0.035, cut for the highest 2% near 0.35. Shown is part of a subset that was picked to be rich in the highest values.
# Target: T1, Pdr3 (UniProt P33200)
# T1 sequence: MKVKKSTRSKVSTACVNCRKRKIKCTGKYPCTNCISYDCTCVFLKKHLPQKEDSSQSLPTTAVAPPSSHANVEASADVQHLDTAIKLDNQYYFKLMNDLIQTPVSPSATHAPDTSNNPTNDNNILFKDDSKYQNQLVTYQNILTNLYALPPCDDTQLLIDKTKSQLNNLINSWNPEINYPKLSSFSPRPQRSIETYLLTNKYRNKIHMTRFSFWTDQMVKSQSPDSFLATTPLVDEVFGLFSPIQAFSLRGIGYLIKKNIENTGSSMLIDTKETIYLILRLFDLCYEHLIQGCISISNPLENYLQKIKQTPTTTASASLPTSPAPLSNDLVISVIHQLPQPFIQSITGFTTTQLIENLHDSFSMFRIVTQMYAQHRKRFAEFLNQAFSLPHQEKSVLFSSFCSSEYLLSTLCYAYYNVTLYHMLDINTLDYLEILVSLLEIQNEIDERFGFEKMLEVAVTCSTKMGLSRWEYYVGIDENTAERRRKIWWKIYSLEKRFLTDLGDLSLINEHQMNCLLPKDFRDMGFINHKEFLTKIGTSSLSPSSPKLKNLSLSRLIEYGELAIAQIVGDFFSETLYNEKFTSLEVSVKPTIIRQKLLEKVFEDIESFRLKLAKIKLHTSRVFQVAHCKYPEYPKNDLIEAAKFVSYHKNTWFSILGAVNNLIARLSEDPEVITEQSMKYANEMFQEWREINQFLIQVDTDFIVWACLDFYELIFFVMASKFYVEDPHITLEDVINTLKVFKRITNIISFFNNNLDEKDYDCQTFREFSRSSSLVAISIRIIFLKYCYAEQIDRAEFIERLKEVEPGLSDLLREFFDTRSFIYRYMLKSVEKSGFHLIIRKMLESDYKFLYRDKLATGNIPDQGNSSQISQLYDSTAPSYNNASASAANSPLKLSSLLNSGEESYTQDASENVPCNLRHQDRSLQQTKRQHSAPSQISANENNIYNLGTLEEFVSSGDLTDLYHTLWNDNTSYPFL
# Assay: PBM E-score (8-mer binding enrichment) (E-score (-0.5 to 0.5)); higher = stronger / more preferred TF binding
# Details: protein concentration: 200 nM; construct: GST-full length
# Method in brief: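 PURExpress in vitro transcription/translation supplied GST-tagged yeast transcription factors, either full-length or DNA-binding domain. Applied at about 100-200 nM to universal all-10-mer Agilent arrays double-stranded by primer extension, the bound protein was detected with fluorescent anti-GST. E-scores, modified Wilcoxon-Mann-Whitney statistics, were given by the Universal PBM Analysis Suite to ungapped eight-base words pooled with their reverse complements after masliner normalisation.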
row,Sequence,PBM E-score
1,CGCGCTAA,0.205
2,TAAGCGTA,-0.311
3,CAGACGAA,0.199
4,CCGGCGGC,0.325
5,AGAGTAGC,-0.228
6,AAGTGCAC,0.0238
7,TCGGTAGA,-0.027
8,AGAACGTA,-0.0336
9,CGGCTAAA,0.183
10,ATTTCCTG,0.0852
11,ACCGGATG,0.249
12,ACATAGAT,-0.085
13,AGCCGCGA,0.187
14,GGTCCGAA,0.319
15,CTAGCAAA,-0.187
16,AAGATAGA,-0.184
17,TCGGATCA,0.303
18,CTCCGAGA,0.274
19,ACCGTTAG,-0.208
20,CACGGATG,0.284
21,AGACGGGC,0.0159
22,AGATGCGC,0.0125
23,CCCCCGGC,0.037
24,TAAACCAA,-0.263
25,CCGAGAAA,0.357

row,Sequence,PBM E-score
1,CATGTTTA,-0.0824
2,CTAGAAGC,-0.166
3,AGTAAAAT,-0.11
4,AGCCGGTG,0.187
5,GGATCGAA,0.133
6,GTCACGCA,-0.0717
7,ATGCCGGC,0.341
8,AAAAATGG,0.0817
9,CGGGATTA,0.404
10,AAGACTAC,-0.188
11,GAACATAC,0.0175
12,ATCGCCGA,0.154
13,TACGGGCA,0.00013
14,GGATAAAC,0.195
15,ATACGGAT,0.241
16,AGCGGGCC,0.057
17,AGCTCCGG,0.389
18,AACGGACA,0.363
19,ACCAGCAA,0.0732
20,AATAGCGC,0.0976
21,CCCGGGCG,0.421
22,AGGATCCA,-0.0311
23,AGCGGAGA,0.232
24,ATATCTGC,-0.044
25,CCGGCTTA,0.356

row,Sequence,PBM E-score
1,CCCTCCGG,0.265
2,CGGAAAGA,0.428
3,GATTCCGC,0.455
4,GGGGAACC,-0.157
5,ATTCCGCC,0.417
6,AGCATCGA,-0.0594
7,CAGGAACC,-0.124
8,GAGCGTCC,-0.174
9,GAGCATTA,-0.0816
10,CATCCGGC,0.295
11,GGAGATGA,0.094
12,CACGGAAG,0.386
13,CCGGAGGC,0.292
14,CGGGCGTA,0.0837
15,TCCGATAA,0.289
16,GTCAAAGA,-0.212
17,ATGCTCTA,-0.211
18,CTTCATCC,-0.00929
19,CAGTTCCA,-0.0348
20,AATCCCTG,-0.0189
21,CGATCCCA,0.067
22,TCTCCGAA,0.257
23,CCGTACGA,0.00505
24,CCCACTCA,-0.108
25,ATGTTCAG,-0.207

row,Sequence,PBM E-score
1,AAACGGAC,0.189
2,GCGGAAAA,0.397
3,ACGTAGCT,-0.31
4,ATCGGACG,0.209
5,ATCCGAAC,0.316
6,ACACGGAG,0.284
7,AGCACCCT,-0.284
8,ATGTTCCA,0.0325
9,CGCATGAG,-0.164
10,ACATCCGT,0.216
11,ATCAGCGG,0.364
12,CGGGAATC,0.334
13,ACGCGCGC,0.238
14,AATCCGCG,0.388
15,GCACGGCC,0.21
16,CCGGGTAA,0.397
17,TCTCGGCA,0.217
18,CGGGGATA,0.33
19,CATCCGAA,0.282
20,TAGGGGAA,-0.157
21,ACTAGGGA,-0.253
22,ATGCTATA,-0.21
23,CGTGGACA,0.108
24,GGCGGGAC,0.295
25,GATCCGAA,0.365

row,Sequence,PBM E-score
1,CATGGGAG,-0.124
2,AATGTTAT,0.00821
3,CGGACGGA,0.367
4,ACGGGACA,0.311
5,CTATCCAC,0.0063
6,CGGACGGC,0.244
7,CGCAAATA,0.125
8,CCCAGAGA,-0.223
9,ACGCGGCC,0.0489
10,TGCGATAA,0.0592
11,CACAGTAC,-0.0825
12,AACGAACT,-0.245
13,AGGTTAGA,-0.00179
14,TAACCGGA,0.308
15,ATAGACCC,0.154
16,GATCCACC,-0.0343
17,GACGTCTC,-0.145
18,AATGCCGT,0.36
19,GACTAACC,-0.2
20,ATCCGGGG,0.389
21,ACGGACGA,0.304
22,CCTAACTA,-0.0709
23,CGAGCTGA,0.143
24,GGCCGGCC,0.326
25,AATGGAGG,0.0106

row,Sequence,PBM E-score
1,CCGGAGTC,0.384
2,GTGGGAAA,-0.0227
3,ATACTCCG,0.371
4,ACCTCAAG,-0.0979
5,TCGAGGCA,-0.123
6,GGCCCCCC,-0.0393
7,CCGGGAGA,0.369
8,CCCGTGGA,0.395
9,ATGCCGGG,0.245
10,GGTCGGAC,0.15
11,AGCCTTAG,-0.37
12,ATGGAATG,0.184
13,CGCCCTCC,0.0638
14,AGGAACGC,-0.00648
15,GACAAGTA,0.00093
16,ACCCGGGC,0.424
17,ATCCGGAG,0.433
18,CGTGCGGA,0.177
19,ATACCGCC,0.212
20,CGAAGGTA,0.0358
21,GGGAATAA,0.199
22,CGTTAAGA,-0.136
23,AGCCGCGC,0.236
24,AATCCCGG,0.407
25,GACCGGAC,0.28

row,Sequence,PBM E-score
1,GTGCGACA,-0.0394
2,AATTCCTG,-0.021
3,AAGGGTCC,0.205
4,GCACCGTA,0.067
5,CCGGCCCG,0.375
6,CTTCACAC,-0.201
7,GACGGAAA,0.43
8,ACGCCGGG,0.251
9,AATTCCGA,0.423
10,GCTCCGAA,0.361
11,CGGAAGAG,0.365
12,AGTTCAAT,-0.139
13,CAGGATCC,0.0521
14,GAATCGGA,0.36
15,CGTCCGTC,-0.0265
16,CGGAAATA,0.45
17,CAAATGGC,-0.156
18,CTCGCGAC,0.0674
19,CAACTAGA,-0.0997
20,TAAACGGA,0.366
21,CCCCGAAG,0.144
22,ATACCGGA,0.303
